GRIN3A LBD mod: modulates the human NR3A ligand-binding domain; NR3A LBD differential scanning fluorimetry, Tm shift; 0% = protein alone, 100% = glycine-bound protein; Tm shift relative to glycine control, % at 25 µM; 2.5% of 340,000 active;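 active means melting temperature shift of at least 10% of the positive control shift, at one fixed dose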
MPTP block: permeability transition pore inhibition | isolated mouse mitochondria, Ca2+ swelling absorbance, 30 min | inhibition, % at 10 µM | 1.4% of 360,000 active;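 active means inhibition of 50% or more, scaled per plate between neutral and stimulator controls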;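 further: 0% = DMSO wells given calcium and 100% = 1 mM EGTA wells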
Mdm2 MdmX PPI: disrupts the human Mdm2-MdmX interaction; SaOS-2 split-luciferase Mdm2/MdmX complementation, luminescence; AID 485346; O15151+Q00987; 3% of 330,000 active; inhibition, % at 8 µM;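 active means inhibition of at least 50% at 8 µM in the primary screen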
Target sequence (O15151 whole entry, looked up): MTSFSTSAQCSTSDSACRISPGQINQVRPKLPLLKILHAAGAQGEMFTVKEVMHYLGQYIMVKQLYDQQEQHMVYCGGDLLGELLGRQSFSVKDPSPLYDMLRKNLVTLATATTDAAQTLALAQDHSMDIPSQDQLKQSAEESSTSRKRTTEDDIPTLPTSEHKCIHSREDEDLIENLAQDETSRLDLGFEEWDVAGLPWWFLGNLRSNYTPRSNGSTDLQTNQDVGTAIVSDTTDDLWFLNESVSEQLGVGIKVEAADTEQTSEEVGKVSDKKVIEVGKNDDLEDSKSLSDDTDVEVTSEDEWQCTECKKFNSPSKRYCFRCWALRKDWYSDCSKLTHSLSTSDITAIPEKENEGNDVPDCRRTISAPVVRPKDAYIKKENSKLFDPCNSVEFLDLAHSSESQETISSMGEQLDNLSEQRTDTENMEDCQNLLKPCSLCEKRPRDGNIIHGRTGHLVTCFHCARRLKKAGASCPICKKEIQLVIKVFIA
Target sequence (Q00987 whole entry, looked up): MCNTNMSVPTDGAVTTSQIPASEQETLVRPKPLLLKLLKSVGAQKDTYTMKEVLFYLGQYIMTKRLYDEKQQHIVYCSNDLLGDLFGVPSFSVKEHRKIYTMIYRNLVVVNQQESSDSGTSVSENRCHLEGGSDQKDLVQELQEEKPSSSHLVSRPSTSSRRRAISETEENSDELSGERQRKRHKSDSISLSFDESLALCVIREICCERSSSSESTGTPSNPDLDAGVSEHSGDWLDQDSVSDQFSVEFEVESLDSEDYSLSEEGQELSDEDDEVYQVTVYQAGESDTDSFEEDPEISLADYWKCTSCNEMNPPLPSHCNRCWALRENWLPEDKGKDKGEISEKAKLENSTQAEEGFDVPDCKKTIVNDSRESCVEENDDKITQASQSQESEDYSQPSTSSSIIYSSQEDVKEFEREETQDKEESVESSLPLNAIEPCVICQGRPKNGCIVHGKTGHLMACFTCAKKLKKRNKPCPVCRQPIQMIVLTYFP
CSC inhib: cancer stem cell inhibition; cancer stem cell-like cells viability, luminescence; inhibition, % at 7.5 µM; 1.1% of 300,000 active; AID 2717; in the data active means inhibition above about 75%; tested in HMLE shEcad cells
Beta apoptosis: beta cell apoptosis inhibition; INS-1E cytokine-induced death, ATP luminescence, 48 h; percent of positive-control rescue, neutral wells zero; protection from apoptosis, % (test concentration not listed); 0.8% of 300,000 active; AID 435005;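 active means Every replicate reaches about 75%, or at least half do and their mean reaches it too, limit read from the data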;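 further: 0% = cytokine-treated negative control wells and 100% = positive control rescue; higher means more ATP so stronger rescue from cytokine killing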
Gli-Sufu antag: antagonists of Gli-Sufu signaling; Sufu-KO-LIGHT fibroblasts, Gli luciferase reporter luminescence; inhibition, % at 5 µM; 0.74% of 340,000 active;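 active means inhibition above about 55%, limit read from the data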;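 further: 0% = DMSO-treated cells and 100% = wells with medium but no cells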
Mdm2 MdmX conf: human Mdm2/MdmX binding inhibition, confirmed; inhibition, % at 8 µM; luminescent assay; 55% of 10,000 active; shares compounds with Mdm2 MdmX PPI; in the data active means inhibition above about 40%
Full FLuc ctr: inhibits full-length luciferase, flagging false Mdm2/MdmX hits; shares compounds with Mdm2 MdmX PPI; SaOS-2 full-length luciferase counterscreen, luminescence; inhibition, % at 8 µM; 77% of 6,200 active;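 active means mean inhibition at 8 µM reaching about 37%, which flags the compound as non-specific, limit read from the data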;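 further: p53-null SaOS-2 cells with luciferase driven by a doxycycline-inducible promoter; compound on cells about two nights before reading with doxycycline added after day one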
Numbers without * were called inactive; x = no result shown. In the library only some 6.6% were active in any assay of this set; here they are far more common.

SMILES	GRIN3A LBD mod	MPTP block	Mdm2 MdmX PPI	CSC inhib	Beta apoptosis	Gli-Sufu antag	Mdm2 MdmX conf	Full FLuc ctr
N/C(=N\OC(=O)Cc1ccccc1)c1ccc(Br)cc1	0	1	-30	0	x	-25	x	x
COCCNC(=O)c1cc2cc3ccc(OC)cc3nc2o1	0	0	-4	-3	2	-5	x	x
COc1ccccc1C(=O)C1CCCN(C(=O)c2ccccn2)C1 (stereo not given)	-2	-1	23	-13	2	-3	x	x
CNC(=O)c1ccc(NC(=O)C2CCN(c3ncnc4sc(C)c(C)c34)CC2)cc1	-3	-1	62*	-18	-5	-1	60*	58*
CC(C)(C)OC(=O)N1CCC(CC2CC(c3ccc(Cl)cc3)=NO2)(C(=O)NCC2CCCCC2)CC1 (stereo not given)	6	1	11	-9	26	5	x	x
CCCCc1nnc(NC(=O)COc2ccc3c(C)cc(=O)oc3c2)s1	x	x	8	-3	-1	x	x	x
COc1cc(CNc2ccc(O)cc2)cc(Br)c1OCc1ccccc1	5	1	1	59	29	6	x	x
CN(C(=O)c1cccc(NC(=O)Cc2ccc(NC(=O)C3CCCN(C(=O)C4CC4)C3)cc2)c1)C1CCCC1 (stereo not given)	1	-2	x	x	x	-26	x	x
COc1cccc(/C=C/c2ccc3cccc(O)c3n2)c1OC	-3	0	70*	66	51	30	-95	x
N/C(=N\OC(=O)c1cccc(Cn2cc(C(F)(F)F)ccc2=O)c1)c1ccccc1	1	2	68*	9	113*	0	24	x
COc1ccc2nc(C)cc(N/N=C/c3ccccc3)c2c1	-4	25	100*	97*	96*	16	26	x
CCCCCCCn1c(NC(=O)CC)nc2ccccc21	-1	3	77*	5	53	-5	42*	51*
CCC1=Nc2cc(C(=O)NCC3CCCO3)ccc2Sc2ccc(Cl)cc21 (stereo not given)	-2	3	65*	58	16	-4	55*	45*
CC(C)CC(CO)N1CCN(C(=O)c2cccc(C(F)(F)F)c2)CCC1=O (stereo not given)	1	0	10	-9	-7	17	x	x
O=C(Nc1ccc(Nc2ccncc2)cc1)c1ccc([N+](=O)[O-])cc1	2	7	100*	29	22	2	36	13
O=C(/C=C/c1cccc([N+](=O)[O-])c1)c1cccs1	0	2	74*	37	1	-12	57*	74*
O=[N+]([O-])c1ccc(Cl)c(C2Nc3cccc4cccc(c34)N2)c1	1	4	44	17	4	11	x	x
Cc1[nH]nc2c1C(c1cc(Br)cs1)C(C#N)=C(N)O2 (stereo not given)	-2	0	70*	23	-10	2	30	x
O=C(NNC1=C(C(=O)C(F)(F)F)CCC1)c1cccc(Cl)c1	-1	38	61*	113*	18	5	36	65*
CC1=Nc2cc(C(=O)NCCN3CCOCC3)ccc2Sc2c(C)ccc(C)c21	3	-4	64*	42	1	4	52*	47*
Cc1c(N=C2N=C(NC(=O)Nc3ccc(Cl)cc3)c3ccccc32)c(=O)n(-c2ccccc2)n1C	2	2	58*	x	7	23	25	x
Cc1nc(-c2ccc(F)cc2)c(CC(=O)N2CCN(S(=O)(=O)c3cccc([N+](=O)[O-])c3)CC2)s1	-3	0	-22	x	x	34	x	x
O=C(Nc1ccc(Cl)c(C(F)(F)F)c1)[C@@H]1CC=C[C@@H]2CCN(Cc3ccc(Cl)c(Cl)c3)C(=O)[C@@H]21	5	11	63*	35	8	4	1	x
Cc1ccnc(N2C(=O)c3ccccc3C2=O)c1	0	2	-17	-7	-14	20	x	x
O=C(Nc1ccccc1)Nc1ccccc1-n1ccnc1	-1	1	6	-19	5	0	x	x
CCCCOC(=O)NS(=O)(=O)c1sc(CC(C)C)cc1-c1ccc(Cn2c(CC)nc3c(C)cc(C)nc32)cc1	x	x	89*	100*	-7	x	40	72*
COc1ccc(C(=O)c2sc(Nc3cccc(OC)c3)c(C(=O)Nc3cccc(C)c3C)c2N)cc1	5	11	37	-5	13	11	x	x
